Assay outcomes: PubChem, National Center for Advancing Translational Sciences (NCATS)
Sfp PPTase inh = qHTS Assay for Inhibitors of Bacillus subtilis Sfp phosphopantetheinyl transferase (PPTase). 4'-phosphopantetheinyl transferase ffp (Bacillus subtilis), Q9F4F7. Biochemical Sfp PPTase activity, qHTS. Potency, µM, for the others: largest response in the series, negative = inhibition, hits mostly inhibitors. actives 3.5% (n = 310,000). AID 1490, 2009;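 also: the enzyme is Sfp with the accession as filed and its product quenches rhodamine fluorescence; 0% = enzyme reaction without inhibitor and -100% = no enzyme wells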
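Fluorescence-quenching assay: 15 nM Sfp-PPTase preincubated 15 min at room temperature with compound, then 5 uM rhodamine-CoA and 12.5 uM BHQ-2-labelled YbbR peptide added. Fluorescence (ex 525/em 598 nm) read at start and after 30 min; difference gives rate.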
JMJD2A Tudor = qHTS Assay for Inhibitors of JMJD2A-Tudor Domain; AlphaScreen JMJD2A-Tudor / H3K4me3 peptide binding; Potency, µM (top dose mostly 114 µM), without a hit: at the top dose activity change, negative = inhibition, hits mostly inhibitors; Lysine-specific demethylase 4A (Homo sapiens), O75164; actives 4.4% (n = 390,000); also: % is scaled to controls: 0 for no effect and ±100 for the full control effect; nearly all actives have a fitted effect of over 50% in size
HP1b chromo inh = HTS for Inhibitors of HP1-beta Chromodomain Interactions with Methylated Histone Tails | Chromobox protein homolog 1 (Homo sapiens), P83916 | AlphaScreen HP1-beta / biotin-H3K9me3 peptide binding | AID 540317, 2011 | Potency, µM (doses to about 114 µM), for the others: top-dose activity change, negative = inhibition, most hits filed as inhibitors | actives 0.56% (n = 390,000); also: nearly all actives have a fitted effect of over 70% in size
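HP1-beta protein (50 nM final) preincubated 30 min at room temperature with biotinylated H3(1-18)K9me3 peptide (50 nM) in PBS pH 7.4, 0.01% Tween-20, then compound added for 30 min. AlphaScreen streptavidin donor/nickel chelate acceptor beads (10 ug/mL final), 30 min dark, luminescence read.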
BAZ2B block = qHTS Assay for Inhibitors of BAZ2B | Bromodomain adjacent to zinc finger domain protein 2B (Homo sapiens), Q9UIF8 | AlphaScreen BAZ2B-H3K14Ac peptide displacement | Potency, µM (doses to about 114 µM), for the others: top-dose activity change, negative = inhibition, actives largely listed as inhibitors | actives 4.4% (n = 360,000) | AID 504333, 2011; also: % is scaled to controls: 0 for no effect and ±100 for the full control effect; nearly all actives have a fitted effect of over 60% in size
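Protein-peptide AlphaScreen: BAZ2B 50 nM, b-H3K14Ac 50 nM, 1x PBS pH 7.4 + 0.01% Tween-20. Preincubation 30 min RT; cpd 30 min RT (top 110 uM); beads 20 min RT, light-protected.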
G9a block = qHTS Assay for Inhibitors of Histone Lysine Methyltransferase G9a; Histone-lysine N-methyltransferase EHMT2 (Homo sapiens), Q96KQ7; G9a H3K9 monomethylation, AlphaScreen, 2 h; Potency, µM (titrated, usually from 102 µM), without a hit: top-dose activity, negative = inhibition, most hits filed as inhibitors; actives 8.8% (n = 350,000); AID 504332, 2011; also: % is scaled to controls: 0 for no effect and ±100 for the full control effect; nearly all actives have a fitted effect of over 75% in size
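G9a (20 nM) was preincubated 15 min with compound, then reacted 2 h at room temperature with 500 nM biotin-H3K9 peptide and 20 µM SAM. Monomethyl-H3K9 detected by AlphaScreen using anti-H3K9me1 antibody.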
L3MBTL1 inh-1 = qHTS Assay for the Inhibitors of L3MBTL1; AlphaScreen L3MBTL1–H3K9me1 peptide binding; Potency, µM (series often up to 57.1 µM), without a hit: at the highest dose activity, negative = inhibition, usual class: inhibitors; actives 0.66% (n = 230,000); also: % is scaled to controls: 0 for no effect and ±100 for the full control effect; nearly all actives have a fitted effect of over 60% in size
Target sequence (Q9Y468 whole entry, looked up): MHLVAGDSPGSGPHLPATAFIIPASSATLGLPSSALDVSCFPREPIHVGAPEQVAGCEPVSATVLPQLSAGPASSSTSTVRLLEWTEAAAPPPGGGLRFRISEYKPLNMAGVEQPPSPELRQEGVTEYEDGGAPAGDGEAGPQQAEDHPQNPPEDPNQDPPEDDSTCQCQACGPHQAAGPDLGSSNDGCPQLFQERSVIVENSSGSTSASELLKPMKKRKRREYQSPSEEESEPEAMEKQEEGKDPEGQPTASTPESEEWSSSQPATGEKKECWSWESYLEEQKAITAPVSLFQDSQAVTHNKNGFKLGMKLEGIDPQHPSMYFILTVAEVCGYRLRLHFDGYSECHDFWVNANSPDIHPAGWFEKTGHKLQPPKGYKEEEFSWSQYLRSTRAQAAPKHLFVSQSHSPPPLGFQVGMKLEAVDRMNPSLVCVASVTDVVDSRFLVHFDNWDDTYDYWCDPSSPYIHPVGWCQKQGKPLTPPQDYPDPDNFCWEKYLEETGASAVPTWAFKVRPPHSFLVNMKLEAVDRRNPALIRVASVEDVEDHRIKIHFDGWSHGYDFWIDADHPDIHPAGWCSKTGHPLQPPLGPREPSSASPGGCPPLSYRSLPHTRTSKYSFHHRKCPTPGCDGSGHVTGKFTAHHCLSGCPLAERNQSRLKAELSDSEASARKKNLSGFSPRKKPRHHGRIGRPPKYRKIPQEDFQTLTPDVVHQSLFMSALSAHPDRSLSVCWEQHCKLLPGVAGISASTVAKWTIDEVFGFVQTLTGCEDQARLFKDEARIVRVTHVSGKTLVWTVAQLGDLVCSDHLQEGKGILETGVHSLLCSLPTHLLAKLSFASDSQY
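L3MBTL1 (50 nM) pre-complexed 30 min with biotinylated H3(1-15)K9me1 peptide (75 nM), then compounds added for 30 min at room temperature; AlphaScreen streptavidin donor/nickel chelate acceptor beads (10 ug/mL final) read after 30 min dark incubation.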
L3MBTL1 inh-2 = qHTS Assay for the Inhibitors of L3MBTL1: Hit Validation; shares compounds with L3MBTL1 inh-1; L3MBTL1 methyl-lysine binding inhibition, biochemical qHTS; Potency, µM, actives largely listed as inhibitors; actives 91% (n = 500); AID 540279, 2011; also: nearly all actives have a fitted effect of over 70% in size
AlphaScreen ctr2 = qHTS Assay for the Inhibitors of L3MBTL1: Hit Validationin AlphaScreen Counterscreen; shares compounds with L3MBTL1 inh-1; AlphaScreen counterscreen, signal inhibition; Potency, µM (highest dose often 57.1 µM), without a hit: top-dose activity change, negative = inhibition, hits mostly inhibitors; 500 tested, under 10 active; also: 0% is about no effect
* = called active by the depositor; ! = not confirmed by another sample; [ ] = another dose, or the depositor's remark. The list is not random: actives were taken first. Their share in the collection is about 12%. Calls follow the shape of the dose curve; as a rule, active = well fitted curve in the direction sought with a large enough effect; inconclusive = small, poorly fitted or top-dose-only effect, or another doubt; inactive = no such curve, though single readings can be large; an effect the other way counts as inactive or inconclusive. Potency is read from the fitted curve at half-maximal effect.

COc1ccccc1Cn1c(C2CC(=O)N(c3ccccc3OC)C2)nc2ccccc21 (stereo not drawn) was read as JMJD2A Tudor -20%, HP1b chromo inh 17%, BAZ2B block -16% and G9a block -32%[59 µM].
For O=c1nc(/C=C/c2ccc(O)c(O)c2)oc2ccccc12 the results were Sfp PPTase inh 4%, JMJD2A Tudor -29%, HP1b chromo inh -6%, BAZ2B block inconclusive, G9a block 40µM*, L3MBTL1 inh-1 28µM*, L3MBTL1 inh-2 1.9* and AlphaScreen ctr2 -2%.
Screening O=C(O)c1ccc2[nH]c3c(c2c1)CSCC3 returned Sfp PPTase inh 40µM*, JMJD2A Tudor -12%, HP1b chromo inh 33%, BAZ2B block -3%, G9a block inconclusive, L3MBTL1 inh-1 32µM*, L3MBTL1 inh-2 13* and AlphaScreen ctr2 2%.
For O=C(CSc1ccsc1[N+](=O)[O-])Nc1cccc(F)c1 the results were Sfp PPTase inh -14%, JMJD2A Tudor 45µM*, HP1b chromo inh inconclusive, BAZ2B block 35µM*, G9a block 50µM*, L3MBTL1 inh-1 28µM*, L3MBTL1 inh-2 7.5* and AlphaScreen ctr2 -4%.
For CCNc1nc(NCC)n2c(SCC(=O)Nc3ccccc3)nnc2n1 the results were Sfp PPTase inh 16%, JMJD2A Tudor -15%, HP1b chromo inh 24%, BAZ2B block -18%, G9a block 23%[59 µM] and L3MBTL1 inh-1 8%.
`Cc1ccc(-c2noc(-c3ccc(N4CCOCC4)c([N+](=O)[O-])c3)n2)cc1` gave JMJD2A Tudor -11%, HP1b chromo inh 29%, BAZ2B block inconclusive and G9a block -18%[59 µM].
Screening O=C1Nc2ccc(Br)cc2C1Cc1ccccc1F (stereo not drawn) returned Sfp PPTase inh 5%, JMJD2A Tudor -12%, HP1b chromo inh 44%, BAZ2B block 1% and L3MBTL1 inh-1 11%.
CCN1CCC(N(Cc2cccc(OC)c2)C(=O)Nc2cccc(C(F)(F)F)c2)CC1 was read as JMJD2A Tudor -19%, HP1b chromo inh 1%, BAZ2B block -3% and G9a block -6%[59 µM].
Screening COc1ccc(/C=N/Nc2cc(N3CCOCC3)ncn2)c(OC)c1 returned Sfp PPTase inh -6%, JMJD2A Tudor -16%, HP1b chromo inh 46%, BAZ2B block 5% and L3MBTL1 inh-1 7%.
For Cc1cc(Nc2cc(Cl)ccc2C)n2nc(Cc3ccccc3)nc2n1 the results were JMJD2A Tudor -21%, HP1b chromo inh 35%, BAZ2B block -19% and G9a block 2%[59 µM].
`CSCCOC(=O)c1[nH]c2c(c1C)C(=O)CC(c1ccco1)C2` (stereo not drawn) gave Sfp PPTase inh 45µM*, JMJD2A Tudor 35µM*, HP1b chromo inh inconclusive, BAZ2B block 45µM*, G9a block 22µM*, L3MBTL1 inh-1 35µM*, L3MBTL1 inh-2 19* and AlphaScreen ctr2 -5%.
For CC(=O)c1cccc(NC(=O)Cc2ccc(NC(=O)N3CCCCc4ccccc43)cc2)c1 the results were JMJD2A Tudor -14%, HP1b chromo inh 43%, BAZ2B block -19% and G9a block 8%[59 µM].
O=C(O)c1ccc(-c2ccc(/C=C3\NC(=O)N(Cc4ccc(Cl)cc4)C3=O)o2)cc1Cl was read as Sfp PPTase inh 20µM*, JMJD2A Tudor 32µM*, HP1b chromo inh 32µM*, BAZ2B block 22µM*, G9a block 20µM*, L3MBTL1 inh-1 5.6µM*, L3MBTL1 inh-2 0.75* and AlphaScreen ctr2 3%.
Screening O=C(O)c1ccccc1C(=O)c1ccc(-c2ccccc2)cc1 returned Sfp PPTase inh 5%, JMJD2A Tudor -18%, HP1b chromo inh 35%, BAZ2B block 3% and G9a block 5%[2.33 µM].
Screening Cc1cc(NC(=O)Cc2cccs2)no1 returned Sfp PPTase inh -19%, JMJD2A Tudor 18µM*, HP1b chromo inh inconclusive, BAZ2B block 45µM*, G9a block inconclusive, L3MBTL1 inh-1 28µM*, L3MBTL1 inh-2 3.4* and AlphaScreen ctr2 -20%.
CCOC(=O)CSc1nc(-c2ccccn2)ncc1OC was read as Sfp PPTase inh 3%, JMJD2A Tudor 71µM*, HP1b chromo inh 27%, BAZ2B block 25µM*, G9a block inconclusive, L3MBTL1 inh-1 22µM*, L3MBTL1 inh-2 27* and AlphaScreen ctr2 34%.
`O=C(COc1ccccc1F)Nc1ccc(OCc2cc(=O)n3ccccc3n2)cc1` gave JMJD2A Tudor 5%, HP1b chromo inh 5%[57 µM], BAZ2B block -5% and G9a block -2%[59 µM].
O=C(O)/C=C/c1nc(-c2ccccc2)n2ccccc12 was read as Sfp PPTase inh 11%, JMJD2A Tudor -28%, HP1b chromo inh 6%, BAZ2B block 45µM*, G9a block 11µM*, L3MBTL1 inh-1 18µM*, L3MBTL1 inh-2 inconclusive and AlphaScreen ctr2 -15%.
`COC(=O)C1CCN(C(=O)c2cc(-c3ccco3)nc3ccccc23)CC1` gave JMJD2A Tudor 28µM*, HP1b chromo inh inconclusive, L3MBTL1 inh-1 0.79µM*, L3MBTL1 inh-2 5.3* and AlphaScreen ctr2 2%.
`Cc1c(C(=O)OCc2ccccc2)[nH]c2c1C(=O)CC(c1ccco1)C2` (stereo not drawn) gave Sfp PPTase inh 40µM*, JMJD2A Tudor 25µM*, HP1b chromo inh 71µM*, BAZ2B block 50µM*, G9a block inconclusive, L3MBTL1 inh-1 25µM*, L3MBTL1 inh-2 15* and AlphaScreen ctr2 10%.
`N#Cc1nc(COc2ccccc2Cl)oc1N1CCCC1` gave Sfp PPTase inh 5%, JMJD2A Tudor inconclusive, HP1b chromo inh inconclusive, BAZ2B block 13µM*, G9a block 7.9µM*, L3MBTL1 inh-1 28µM*, L3MBTL1 inh-2 inconclusive and AlphaScreen ctr2 inconclusive.
